{
  "source": "PubChem BioAssay AID1851",
  "about": "(National Center for Advancing Translational Sciences (NCATS), 2009)",
  "note": "Several values for one entry are separate records, joined by “and”; a condition that tells them apart may be missing. Equal entries are not always repeated. Hit rate of the full screen: of about 16,000 compounds, about 4,000 (25%) were called active. Not shown: some 26% with an inconclusive outcome. Calls follow the shape of the dose curve; as a rule, active = well fitted curve in the direction sought with a large enough effect; inconclusive = small, poorly fitted or top-dose-only effect, or effect the other way; inactive = no such curve, though single readings can be large or run the other way. A selection follows. Some structures have more than one record in an assay (separate samples or runs), and their calls can disagree. % is scaled to controls: 0 for no effect and ±100 for the full control effect.",
  "data": [
    {"molecular_target": "Cytochrome P450 2C9 (Homo sapiens) (UniProt P11712)", "sequence (P11712 whole entry, looked up)": "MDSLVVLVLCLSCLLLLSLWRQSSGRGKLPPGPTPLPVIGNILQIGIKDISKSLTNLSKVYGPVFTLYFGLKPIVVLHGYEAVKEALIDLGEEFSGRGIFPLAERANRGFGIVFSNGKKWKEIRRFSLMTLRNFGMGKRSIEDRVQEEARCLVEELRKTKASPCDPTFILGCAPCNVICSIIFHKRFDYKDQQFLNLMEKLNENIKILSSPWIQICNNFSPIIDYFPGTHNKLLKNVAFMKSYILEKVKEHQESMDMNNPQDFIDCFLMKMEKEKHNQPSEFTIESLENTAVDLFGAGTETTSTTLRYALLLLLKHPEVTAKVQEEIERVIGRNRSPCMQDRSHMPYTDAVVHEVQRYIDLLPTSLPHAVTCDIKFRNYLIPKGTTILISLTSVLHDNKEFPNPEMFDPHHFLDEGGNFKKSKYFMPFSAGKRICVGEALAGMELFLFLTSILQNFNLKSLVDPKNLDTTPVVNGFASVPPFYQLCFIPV", "test": "Cytochrome panel assay with activity outcomes", "conditions": "recombinant CYP, pro-luciferin dealkylation, luminescence, p450-cyp2c9; series mostly up to 57.1 µM; activity, negative = inhibition: at the top concentration", "values": [
      {"smiles": "S=C1SCN(CCN2CCOCC2)CN1Cc1ccccc1", "AC50": "12.6 µM (active)"},
      {"smiles": "CCOC(=O)c1cc2c(=O)n3ccccc3nc2n(CCCOC)c1=NC(=O)C(C)(C)C", "AC50": "1.58 µM (active)"},
      {"smiles": "O=C(CN1CCN(S(=O)(=O)c2ccccc2)CC1)NC(=O)NCc1ccccc1", "AC50": "inactive"},
      {"smiles": "Cn1c(=O)c2c3c(sc2n2cnnc12)CCC3", "activity, negative = inhibition": "-24.7% (inactive)"},
      {"smiles": "CN(C)c1ncc2nc(-c3ccc(F)cc3)c(=O)n(CCC#N)c2n1", "activity, negative = inhibition": "-14.9% (inactive)"},
      {"smiles": "O=C1c2ccccc2NC(c2ccc(F)cc2)N1Cc1ccco1", "note": "(stereo not given)", "AC50": "3.16 µM (active)"},
      {"smiles": "CC(=O)c1cnc2cc(C)nn2c1C", "activity, negative = inhibition": "-25.7% (inactive)"},
      {"smiles": "CCCNC(=O)OC[C@@H]1O[C@H](CCO/N=C\\C[C@H]2C=C[C@H](OC(C)=O)[C@@H](COC(C)=O)O2)C=C[C@@H]1Oc1ccc(OC)cc1", "activity, negative = inhibition": "-11.7% [at 11.4 µM] (inactive)"},
      {"smiles": "COc1ccccc1-c1nccc(NC2CCNCC2)n1", "activity, negative = inhibition": "3.9% [at 2.29 µM] (inactive)"},
      {"smiles": "N#Cc1cccc(NC(=O)N2CCCC3(CCN(C(=O)c4ccco4)CC3)C2)c1", "AC50": "3.98 µM (active)"},
      {"smiles": "CN(Cc1ccco1)c1ccnc(-c2cccc(NS(C)(=O)=O)c2)n1", "activity, negative = inhibition": "-11.7% [at 2.29 µM] (inactive)"},
      {"smiles": "NC(=O)C1(N2CCCCC2)CCN(C(=O)c2cccn3c(=O)c4cc(Cl)ccc4nc23)CC1", "AC50": "3.98 µM (active)"},
      {"smiles": "CN1CCN(c2ncnc3ccc(-c4ccccc4C#N)cc23)CC1", "activity, negative = inhibition": "2.98% [at 2.29 µM] (inactive)"},
      {"smiles": "CCCCCCCCCCCCCCCCCCc1ccc(C(=O)/C=C\\C(=O)O)cc1", "activity, negative = inhibition": "-7.99% (inactive)"},
      {"smiles": "CCN(CCO)C[C@H]1CCC[C@H]2CCCC[C@@H]21", "activity, negative = inhibition": "1.06% [at 11.4 µM] (inactive)"},
      {"smiles": "CN(C)C(=O)c1ccc(-c2nccc(NCc3cccnc3)n2)cc1", "activity, negative = inhibition": "5.1% [at 2.29 µM] (inactive)"},
      {"smiles": "CCOc1ccc(C2=[N+]([O-])C(C)(C)N(O)C2(C)C)cc1", "activity, negative = inhibition": "-2.98% (inactive)"},
      {"smiles": "Clc1ccc(Cn2c(-c3cccnc3Cl)nc3ccccc32)c(Cl)c1", "AC50": "5.62 µM (active)"},
      {"smiles": "CCc1ccc(N2CC(C(=O)NC3=NCCS3)CC2=O)cc1", "note": "(stereo not given)", "AC50": "12.6 µM (active)"},
      {"smiles": "CCC(C)NC(=O)c1cnn2c(C)c3c(nc12)CCCC3", "note": "(stereo not given)", "activity, negative = inhibition": "-19.6% (inactive)"},
      {"smiles": "NC(=O)c1cccc(N)c1", "AC50": "12.6 µM (active)"},
      {"smiles": "CCC/C=C(\\CCC)C(NC(=O)c1ccc(C(=O)OC)cc1)c1ccc(C(=O)OC)cc1", "note": "(stereo not given)", "AC50": "2 µM (active)"},
      {"smiles": "COc1ccccc1N1CCN(CCCNc2cc(=O)n(C)c(=O)n2C)CC1", "AC50": "inactive and 12.6 µM (active)"},
      {"smiles": "C/C(CCN1CCc2nc(-c3ccccc3)c(-c3ccccc3)cc2C1)=N\\O[C@@H](C)CN1CCCCc2nc(C)c(C)cc21", "activity, negative = inhibition": "2.2% [at 11.4 µM] (inactive)"},
      {"smiles": "O=c1nc2ccccc2c2n1C[C@H](CN1CCN(c3ccccc3)CC1)N2", "activity, negative = inhibition": "12.7% (inactive)"},
      {"smiles": "O=C(COC(=O)c1cccc(S(=O)(=O)N2CCOCC2)c1)Nc1nc(-c2ccccc2Cl)cs1", "AC50": "4.47 µM (active)"},
      {"smiles": "Nc1c(OCC(=O)O)ccc2cc(S(=O)(=O)O)ccc12", "activity, negative = inhibition": "-7.12% [at 11.4 µM] (inactive)"},
      {"smiles": "O=C(Cn1ccnc1[N+](=O)[O-])NCCO", "activity, negative = inhibition": "-0.606% [at 25.6 µM] (inactive)"},
      {"smiles": "O=C(Oc1ccccc1)N1CCC[C@@]2(CCN(c3ccncc3)C2)C1", "AC50": "10 µM (active)"},
      {"smiles": "O=C(CC(c1ccccc1)c1ccccc1)NCC1CCCO1", "note": "(stereo not given)", "AC50": "20 µM (active)"},
      {"smiles": "O=C(O)c1cc(=O)cc(C(=O)O)[nH]1", "activity, negative = inhibition": "-3.86% (inactive)"},
      {"smiles": "Cc1ccc([C@@]2(C)CC/C(=N/N=C3\\CC[C@](C)(c4ccc(C)c(C)c4)c4cc(C)c(C)cc43)c3cc(C)c(C)cc32)cc1C", "activity, negative = inhibition": "-6.14% [at 11.4 µM] (inactive)"},
      {"smiles": "Cc1ccc(OC(=O)c2cccc(C(=O)Oc3ccc(C)cc3)n2)cc1", "activity, negative = inhibition": "-49.8% (inactive)"},
      {"smiles": "CC#C[C@@]1(O)CC[C@H]2[C@@H]3CCC4=CC(=O)CCC4=C3[C@H](c3ccc(N(C)C)cc3)C[C@]21C", "AC50": "3.98 µM (active)"},
      {"smiles": "CCCC(=O)Nc1nc2n(n1)C(c1ccccc1)CC(=O)N2", "note": "(stereo not given)", "activity, negative = inhibition": "-10.9% (inactive)"},
      {"smiles": "COC(=O)N1CCC2(CC1)CCN(c1ccncc1)CC2", "activity, negative = inhibition": "14.6% (inactive)"},
      {"smiles": "COc1ccc(-n2c(=O)c(CCc3ccccc3)nc3cnc(N(C)C)nc32)cc1", "activity, negative = inhibition": "11.8% (inactive)"},
      {"smiles": "CCCC(=O)NC(Nc1ccccc1F)C(Cl)(Cl)Cl", "note": "(stereo not given)", "AC50": "8.91 µM (active)"},
      {"smiles": "Cc1ccc(SCC(=O)Nc2cccc(NC(=O)c3ccco3)c2)cc1", "AC50": "4.47 µM (active)"},
      {"smiles": "CC[C@]1(O)C[C@@H]2CN(CCc3c([nH]c4ccccc34)[C@](C(=O)OC)(c3cc4c(cc3OC)N(C=O)[C@H]3[C@@](O)(C(=O)OC)[C@H](C(=O)OC)[C@@]5(CC)C=CCN6CC[C@]43[C@H]65)C2)C1", "activity, negative = inhibition": "-28.6% (inactive)"},
      {"smiles": "Cc1c(C(=O)NCCC2=CCCCC2)cccc1[N+](=O)[O-]", "activity, negative = inhibition": "4.59% (inactive)"},
      {"smiles": "Cc1o[nH]c(=O)c1CC[C@H](N)C(=O)O", "AC50": "10 µM (active)"},
      {"smiles": "Cc1nn(C(C)(C)C)c(OC(=O)c2ccco2)c1Sc1ccccc1", "AC50": "10 µM (active)"},
      {"smiles": "Cc1[nH]c(N)nc(=S)c1CCC(=O)O", "activity, negative = inhibition": "2.61% [at 11.4 µM] (inactive)"},
      {"smiles": "CCN(CC)CC[n+]1ccc2c(C)c3[nH]c4ccccc4c3c(C)c2c1", "activity, negative = inhibition": "3.85% [at 11.4 µM] (inactive)"}
    ]}
  ]
}
